Pf growth 96h = P. falciparum growth inhibition at 96 hour, primary screen for plastid delayed-death inhibitors; P. falciparum luciferase reporter growth, 96 h; Potency, µM (highest dose often 28.7 µM), usual class: inhibitors; 320,000 tested, 6.9% active; AID 504834
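Parasite growth measured via integrated firefly luciferase reporter in P. falciparum. Infected erythrocytes at 2% hematocrit, 0.05% parasitemia final were treated 96 hours at 37 C under 5% CO2, and luminescence was read.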
CHX counter = counter-screen hit for Shiga toxin inhibitors, cycloheximide. cell reporter, cycloheximide protein synthesis inhibition counterscreen. max response, %. 300,000 tested, 12% active. AID 2314; in the data active = max response mostly above about 13%, no sharp cut-off; inactive = mostly below about 14%; also: read at 38.3 µM for the half of the compounds with a filed dose
Pf growth 48h = inhibits P. falciparum growth in the first generation, 48 h. P. falciparum luciferase growth in erythrocytes, 48 h. Potency, µM (top dose mostly 28.7 µM), actives largely listed as inhibitors. 310,000 tested, 5.9% active
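Read-out is firefly luciferase luminescence from an integrated reporter in P. falciparum, so falling signal marks reduced parasite growth. Infected erythrocytes were at 2% hematocrit and 0.1% parasitemia (final) in Albumax-supplemented RPMI 1640.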
NS1 function inh = influenza NS1 inhibition | AID 2326 | Potency, µM (top dose mostly 46.1 µM) | 270,000 tested, 0.4% active; calls by dose curve; also: actives are rising curves; nearly all actives have a fitted effect of over 50% in size
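Compounds were scored for reversing the slow growth caused by influenza A NS1 in S. cerevisiae, measured by optical density at 600 nm. Assay medium contained 2% galactose at pH 6.0; NS1-free yeast of the same strain were the positive control.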
Shiga inhibitor = inhibitors of Shiga toxin in Vero cells; AID 2315; inhibition, % at 38.7 µM; Vero cells, Shiga toxin protein synthesis inhibition reporter; 290,000 tested, 9.2% active; in the data active = inhibition mostly above about 28%, no sharp cut-off; inactive = mostly below about 43%
Of the large screens only hits and unclear results are named; the others gave an inactive call. Sampled rows, rich in hits. Any-hit rate of the full collection: about 21%. Unless noted, calls follow the shape of the dose curve; as a rule, active = well fitted inhibition curve with a large enough effect; inconclusive = small, poorly fitted or top-dose-only effect, or another doubt; inactive = no such curve, though single readings can be large or run the other way.

Clc1ccc(-c2nnc(-c3cccnc3)o2)cc1	Pf growth 96h inconclusive, CHX counter 20, Shiga inhibitor 56
Cc1ccc(C)c(N2CCN(C(=O)Nc3ccc4c(c3)N(C)C(=O)CS4)CC2)c1	Pf growth 48h inconclusive (no result: NS1 function inh)
C=CCN=c1sc(C(=O)OC)cc(=O)n1CC=C	none (no result: Pf growth 96h)
Cc1cc(SCC(=O)OCC(=O)N(C)c2ccccc2)nc2ccccc12	none (no result: CHX counter, NS1 function inh, Shiga inhibitor)
Cc1cc(-c2c(C)[nH]n(-c3ccccc3)c2=O)n[nH]1	Pf growth 96h inconclusive
Cc1nn(-c2ccccc2)cc1/C=N/NS(=O)(=O)c1ccccc1	none
CCN(CC)S(=O)(=O)c1cccc(NC(=O)c2ccc(C#N)cc2)c1	Pf growth 96h inconclusive, Pf growth 48h inconclusive (no result: NS1 function inh)
CC(C)(C)Nc1nc(N)nc(Cl)n1	none
FC(F)(F)c1cccc(Cc2noc(CN(Cc3ccccn3)CC3CCCO3)n2)c1 (stereo unspecified)	Pf growth 96h inconclusive, Pf growth 48h inconclusive
CCCCOC(=O)CSc1n[nH]c(=O)[nH]c1=O	Pf growth 96h 13.1µM (no result: Pf growth 48h)
CNC(=S)N1CCN(c2ccc(OC)cc2)CC1	none
CCc1c(C)nc(SCC(=O)N2CCN(c3ccccc3)CC2)[nH]c1=O	none (no result: NS1 function inh)
O=C(Nc1ccc(O)cc1)c1ccc(C(=O)c2ccccc2)o1	Pf growth 48h inconclusive, Shiga inhibitor 54.5 (no result: Pf growth 96h)
COC(=O)N1CCN(c2ccc(OC)cc2)CC1	CHX counter 9.4 (no result: Pf growth 96h)
Cc1nnc(SCC2=C(C(=O)O)N3C(=O)C(NC(=O)c4cccc(F)c4F)C3SC2)s1 (stereo unspecified)	none (no result: NS1 function inh)
NS(=O)(=O)c1cccc(NC(=O)COC(=O)COc2ccc3ccccc3c2)c1	none (no result: NS1 function inh)
COc1cc(SC)ccc1C(=O)Nc1nccs1	CHX counter 28, Shiga inhibitor active
Cc1ccc(-c2ccc(/C=N/NC(N)=S)o2)cc1	Pf growth 96h inconclusive, CHX counter 28, Pf growth 48h inconclusive, Shiga inhibitor 58
Cc1ccccc1-c1nnn(C/C(N)=N/O)n1	Pf growth 96h inconclusive
COc1ccc(-c2cn3nc4c(nc3n2)CCCC4)cc1	CHX counter 26, Shiga inhibitor 48 (no result: Pf growth 48h)
CC(=O)O/N=C(\N)Cc1ccc(-c2csnn2)cc1	none
COc1ccccc1-n1c(SCC(=O)Nc2ccc(Br)cc2)nc(O)cc1=O	none
CCn1c(SCC(=O)Nc2ccc(Cl)cc2)nc2nc3c(cc2c1=O)CCCC3	Pf growth 96h 13µM, Pf growth 48h inconclusive
O=C(NC(=S)Nc1nc(-c2ccc([N+](=O)[O-])cc2)cs1)c1ccco1	Pf growth 96h inconclusive, CHX counter 18, Shiga inhibitor 51
O=C(Nc1ccccc1)c1cc(S(=O)(=O)Nc2cccnc2)ccc1Cl	none
CC(=O)Nc1ccc(NC(=O)CCNS(=O)(=O)c2cccc3nsnc23)cc1	none (no result: NS1 function inh)
Cc1ccc2oc(=O)cc(CN3CCOCC3)c2c1	Pf growth 96h 7.38µM
CCOC(=O)C1(CCc2ccccc2)CCN(C(=O)c2cc(C)nc(C)n2)CC1	Pf growth 96h inconclusive
COc1ccc(CC(=O)NNS(=O)(=O)c2ccccc2)cc1OC	Pf growth 96h inconclusive
O=C(CSCc1ccccc1)Nc1ccccc1C(=O)Nc1ccc(C(=O)O)cc1	CHX counter 13
O=C(COC(=O)CCc1nc2ccccc2c(=O)[nH]1)Nc1ccc(OC(F)(F)F)cc1	none (no result: CHX counter, NS1 function inh, Shiga inhibitor)
C=CCn1c(NCc2ccccc2OC)nc2ccccc21	Pf growth 96h inconclusive, CHX counter 18
CN(C)c1ccc(NC(=O)c2cccc(N3C(=O)C4C5C=CC(C5)C4C3=O)c2)cc1 (stereo unspecified)	CHX counter 62.0 (no result: Pf growth 96h)
COc1cccc(Cn2nnc(C(=O)Nc3cc(C)ccc3OC)c2N)c1	Pf growth 96h inconclusive (no result: Pf growth 48h)
Cc1cccc(C)c1NC(=O)C1(N(Cc2ccco2)C(=O)Cn2nnnc2N)CCCCC1	Pf growth 96h 6.6µM
CC(C)(c1ccccc1)c1ccc(OCc2ccc(C(=O)O)o2)cc1	none (no result: CHX counter, NS1 function inh, Shiga inhibitor)
O=C(O)C1CCN(C(=O)CCc2ccccc2)CC1	none
CCc1ccc(/C=N/NC(=O)Cc2cccn2C)cc1	CHX counter 28.7, Shiga inhibitor 51.1
Cn1c(=O)c2c(SCCN3CCOCC3)nc(C3CCCC3)nc2n(C)c1=O	Pf growth 48h inconclusive (no result: NS1 function inh)
COc1ccc(CC(NC(C)=O)C(=O)NC2CCN(c3c(Cc4ccccc4)c(C)nc4ncnn34)CC2)c(OC)c1 (stereo unspecified)	none
CCOC(=O)c1ccc(NC(=S)N2CCCC2c2ccc(OC)c(OC)c2)cc1 (stereo unspecified)	Pf growth 96h inconclusive, Pf growth 48h inconclusive (no result: NS1 function inh)
Cc1cccc(C)c1Nc1nnc(SCC(=O)NCc2cccs2)s1	Pf growth 96h inconclusive
COc1ccc(S(=O)(=O)N2CCC(C(=O)Nc3ccc(F)cc3)CC2)c2cccnc12	Pf growth 48h 1µM (no result: NS1 function inh)
CCOc1ccc(S(=O)(=O)NC(C)(C)C)cc1-c1nc2c(C(C)(C)C)nn(C)c2c(=O)[nH]1	Pf growth 48h 4.7µM
NC(N)=N/N=C/c1cccc(Cl)c1Cl	Pf growth 96h 2.1µM, Pf growth 48h 1.7µM
COc1ccccc1N(CC(=O)N(c1ccccc1)C(C)C)S(=O)(=O)c1cccs1	Pf growth 96h 9.28µM (no result: NS1 function inh)
COC(=O)Cn1cnc2c(oc3ccccc32)c1=O	CHX counter 36, Shiga inhibitor 41
CC(C)Oc1ccccc1C1CC(=O)Nc2cc3c(cc21)OCCO3 (stereo unspecified)	Pf growth 48h inconclusive (no result: Pf growth 96h)
COc1ccc2oc(-c3ccc(C)c(NC(=O)CSc4ccc(Cl)cc4)c3)nc2c1	CHX counter 25, Shiga inhibitor 65
COc1ccc(-c2nnc(-c3ccc(N(C)C)cc3)o2)cc1	none (no result: Pf growth 96h)
CC1CCc2nc(NC(=O)CN3CCOCC3)sc2C1 (stereo unspecified)	CHX counter 38, Shiga inhibitor 68
CCC(NC(=O)NCCCn1ccnc1)(C(F)(F)F)C(F)(F)F	none (no result: Pf growth 48h)
NNC(=O)c1cn2ccccc2n1	CHX counter 29, Pf growth 48h inconclusive, Shiga inhibitor 60
COc1ccc(C(=O)NCc2ccc(N3CCN(C)CC3)cc2)cc1	none
CCOC(=O)/C=C(\C)N1N=C(c2ccccc2)CC1c1ccccc1 (stereo unspecified)	CHX counter 42.2, Shiga inhibitor 100.0 (no result: NS1 function inh)
C=CCc1cccc(CNc2nc3ccccc3n2C(C)C)c1O	Pf growth 96h inconclusive, Pf growth 48h 4.7µM
COCCN(C(=O)CSc1nnc(-c2ccccc2F)n1C)c1c(N)n(Cc2ccccc2)c(=O)[nH]c1=O	Pf growth 96h inconclusive (no result: NS1 function inh)
O=C(Nc1ccc(N2CCOCC2)c(Cl)c1)c1ccc(-n2cnnc2)cc1Cl	none
S=C(Nc1ccc(Cl)cc1)NC1CC2CCC(C1)N2Cc1ccccc1 (stereo unspecified)	Pf growth 48h 3.29µM
